Results published in PubChem BioAssay (NCI).
The panel holds about 79,000 compounds, 15% with a hit somewhere; the sample as a whole holds those more often. Calls of active or inactive are those of the source. Cut-off read from the data, not from the text of the source: active = growth inhibition above about 70%; inactive = the rest.

Tests used:
[1] = NCI Yeast Anticancer Drug Screen. Data for the rad52 strain (AID 147);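 note: 0% = growth of vehicle-treated control cultures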; conditions: S. cerevisiae rad52 mutant growth inhibition, hits give high values
Outline: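 Measured: yeast growth inhibition. System: strain with a defined DNA damage repair alteration. Reference: vehicle-treated control cultures.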

[2] = NCI Yeast Anticancer Drug Screen. Data for the rad50EPP+ strain (AID 151);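 note: 0% = growth of vehicle-treated control cultures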; conditions: S. cerevisiae rad50 mutant strain, hits give high values
Outline: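 One strain with a rad50 alteration (rad50EPP+) was compound-treated, its growth then compared to that of vehicle controls.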

[3] = NCI Yeast Anticancer Drug Screen. Data for the rad50 strain (AID 155);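 note: 0% = growth of vehicle-only cultures of the same strain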; conditions: S. cerevisiae rad50 strain growth inhibition, hits give high values
Outline: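 Inhibition values express reduced yeast growth in compound-treated cultures relative to vehicle-treated controls.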

[4] = NCI Yeast Anticancer Drug Screen. Data for the mec2-1 strain (AID 157); conditions: S. cerevisiae mec2-1 strain, hits give high values
Outline: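 Test agents were screened against the mec2-1 yeast strain, with defined DNA repair or cell cycle alteration. Growth was scored as inhibition against vehicle-only controls.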

[5] = NCI Yeast Anticancer Drug Screen. Data for the rad14 strain (AID 159);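 note: 0% = growth of vehicle-treated control cultures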; conditions: S. cerevisiae rad14 strain growth inhibition, hits give high values
Outline: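 A mutant yeast strain defective in DNA damage repair is treated with compound; inhibition of its growth is scored against untreated, vehicle-exposed cultures.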

[6] = NCI Yeast Anticancer Drug Screen. Data for the sgs1 mgt1 strain (AID 161);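 note: 0% = growth of cultures given vehicle only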; conditions: S. cerevisiae sgs1 mgt1 strain, hits give high values
Outline: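 Genetically altered yeast, compound exposure, growth inhibition relative to vehicle.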

[7] = NCI Yeast Anticancer Drug Screen. Data for the CLN2oe strain (AID 163);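 note: 0% = growth of vehicle-only control cultures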; conditions: S. cerevisiae CLN2oe strain, hits give high values
Outline: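 Here, growth inhibition in a cell-cycle-altered yeast strain after compound exposure was quantified against vehicle control growth.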

[8] = NCI Yeast Anticancer Drug Screen. Data for the cln2 rad14 strain (AID 165);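 note: 0% = growth equal to vehicle treated cultures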; conditions: S. cerevisiae cln2 rad14 strain, hits give high values
Outline: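 Growth of compound-exposed yeast (cln2 rad14 genotype) measured and expressed as inhibition relative to vehicle.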

[9] = NCI Yeast Anticancer Drug Screen. Data for the bub3 strain (AID 167); conditions: S. cerevisiae bub3 mutant strain, hits give high values
Outline: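 Steps: expose the mutant yeast strain to compound; grow alongside vehicle-treated cultures; measure growth; express inhibition against the vehicle cultures.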

[10] = NCI Yeast Anticancer Drug Screen. Data for the wt2 strain (AID 169);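 note: 0% = growth of vehicle-treated yeast cultures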; conditions: S. cerevisiae wt2 strain growth inhibition, hits give high values
Outline: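 Genetically defined yeast strains from a DNA-repair/cell-cycle panel were used. Compound-exposed yeast growth was measured, and the inhibition was calculated relative to vehicle treatment.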

[11] = NCI Yeast Anticancer Drug Screen. Data for the sgs1 strain (AID 173);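 note: 0% = growth of vehicle-only control cultures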; conditions: S. cerevisiae sgs1 mutant, hits give high values
Outline: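 Relative growth inhibition, referenced to vehicle, was determined in a yeast strain with a defined alteration affecting DNA damage repair or cell cycle control after compound exposure.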

[12] = NCI Yeast Anticancer Drug Screen. Data for the mlh1 rad18 strain (AID 175); conditions: S. cerevisiae mlh1 rad18 strain growth inhibition, hits give high values
Outline: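 In this whole-cell yeast screen, a strain with altered DNA damage repair is challenged with compound, and its growth is measured against matched vehicle-treated controls.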

[13] = NCI Yeast Anticancer Drug Screen. Data for the rad18 strain (AID 177); conditions: S. cerevisiae rad18 mutant growth inhibition, hits give high values
Outline: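 Screen uses a yeast strain with a defined lesion in DNA damage repair; compound effect is read as loss of growth compared to untreated vehicle cultures.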

[14] = at 5.0 µM (retest, dose inferred, filed as 0.5)
[15] = at 50.0 µM (retest, dose inferred, filed as 5.0)

Measured: growth inhibition

Oc1ccc(C=Nc2ccccc2O)cc1
inactive: [1]; at 1.2 µM 34% | [1]; at 3.7 µM 52% | [1]; at 11.0 µM 56% | [2]; at 1.2 µM 35% | [2]; at 3.7 µM 68% | [3]; at 1.2 µM 68% | [3]; [14] 13% | [4]; at 1.2 µM 23% | [4]; at 3.7 µM 29% | [4]; [14] 26% | [4]; at 11.0 µM 33% | [4]; at 33.0 µM 44% | [4]; [15] 14% | [4]; at 50.0 µM 23% | [4]; at 100.0 µM 65% | [5]; at 1.2 µM 17% | [5]; at 3.7 µM 16% | [5]; at 11.0 µM 20% | [5]; at 33.0 µM 25% | [5]; at 100.0 µM 38% | [6]; [14] 15% | [6]; [15] 42% | [6]; at 50.0 µM 28.8% | [7]; at 1.2 µM 47% | [7]; at 3.7 µM 58% | [7]; at 11.0 µM 60% | [7]; at 33.0 µM 56% | [7]; at 100.0 µM 64% | [8]; [14] 11% | [8]; [15] 31% | [8]; at 50.0 µM 1.55% | [9]; [14] 55% | [10]; at 1.2 µM 25% | [10]; at 3.7 µM 30% | [10]; at 11.0 µM 33% | [10]; at 33.0 µM 43% | [10]; at 100.0 µM 65% | [11]; at 1.2 µM 32% | [11]; at 3.7 µM 36% | [11]; at 11.0 µM 37% | [11]; at 33.0 µM 51% | [11]; at 100.0 µM 67% | [12]; [14] 48% | [13]; at 1.2 µM 61%
active: [1]; at 33.0 µM 75% | [1]; at 100.0 µM 88% | [2]; at 11.0 µM 90% | [2]; at 33.0 µM 90% | [2]; at 100.0 µM 94% | [3]; at 3.7 µM 85% | [3]; at 11.0 µM 81% | [3]; at 33.0 µM 84% | [3]; [15] 80% | [3]; at 50.0 µM 78.8% | [3]; at 100.0 µM 90% | [9]; at 1.2 µM 75% | [9]; at 3.7 µM 82% | [9]; at 11.0 µM 81% | [9]; at 33.0 µM 83% | [9]; [15] 86% | [9]; at 50.0 µM 80.3% | [9]; at 100.0 µM 92% | [12]; [15] 86% | [12]; at 50.0 µM 70% | [13]; at 3.7 µM 78% | [13]; at 11.0 µM 76% | [13]; at 33.0 µM 75% | [13]; at 100.0 µM 85%
